# From PubChem
# TbREL1 primary: TbREL1 inhibition, primary screen; P86926; 0.49% of 89,000 active; inhibition, % at 9.66 µM; TbREL1 RNA ligation, FRET fluorescence;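 active = inhibition above the mean inhibition across all screened compounds plus 3 SD, cut at about 11% in these data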;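 note: 0% = plate median of test wells and 100% = NSC42067 control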
# Target sequence (P86926 whole entry, looked up): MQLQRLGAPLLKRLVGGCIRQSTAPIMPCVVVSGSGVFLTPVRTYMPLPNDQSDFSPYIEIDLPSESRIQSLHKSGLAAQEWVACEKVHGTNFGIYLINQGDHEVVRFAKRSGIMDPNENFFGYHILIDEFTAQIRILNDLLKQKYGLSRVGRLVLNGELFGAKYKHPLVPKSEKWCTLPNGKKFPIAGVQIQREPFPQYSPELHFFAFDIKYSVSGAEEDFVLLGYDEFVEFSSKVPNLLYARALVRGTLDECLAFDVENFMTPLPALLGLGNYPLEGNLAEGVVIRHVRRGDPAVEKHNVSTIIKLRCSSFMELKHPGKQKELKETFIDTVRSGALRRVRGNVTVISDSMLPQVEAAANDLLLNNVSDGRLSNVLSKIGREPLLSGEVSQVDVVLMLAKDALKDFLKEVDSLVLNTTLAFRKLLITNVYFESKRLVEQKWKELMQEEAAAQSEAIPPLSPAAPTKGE
# TbREL1 conf: TbREL1 inhibition, confirmation | inhibition, % at 9.66 µM | shares compounds with TbREL1 primary | TbREL1 RNA ligation, FRET fluorescence | 37% of 390 active;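 active = mean inhibition across replicates above a set limit taken from the earlier primary screen, cut at about 11% in these data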;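 note: 0% = REL1 with substrate and DMSO and 100% = REL1 plus control inhibitor NSC42067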
# An asterisk follows results filed as active; ! = not active in a repeat. This is one part of a sample in which hits are shown more often than they occur.
SMILES,TbREL1 primary,others
COC(=O)C1=C(C)N(Cc2ccccc2C(F)(F)F)C(=NCc2ccc3c(c2)OCO3)NC1c1cccc(F)c1 (centres undefined),13*,TbREL1 conf=18*
O=[N+]([O-])c1ccccc1C=Nn1c(-c2cc(-c3ccccc3)n[nH]2)n[nH]c1=S,2,
CC1COCC(C)N1S(=O)(=O)c1ccc2c(c1)CCN2C(=O)C1CCC1 (centres undefined),3,
CN1CCc2nc(SCC(=O)Nc3ccc(OC(F)(F)F)cc3)c(C#N)c(-c3cccs3)c2C1,13*,TbREL1 conf=4
O=C(CN1C(=O)NC(CCc2ccccc2)C1=O)Nc1ccccc1C(F)(F)F (centres undefined),1,
COc1ccc(-n2c(SC/C=C/c3ccccc3)nnc2-c2cccs2)cc1,2,
COCCN(C(=O)COC(=O)c1cnc(C)cn1)c1c(N)n(Cc2ccccc2)c(=O)[nH]c1=O,1,
COCCN=C1N[C@@H](c2ccc(Br)cc2)C(C(=O)OC)=C(C)N1Cc1ccccc1,5,
O=Nc1ccc(O)c2ncccc12,10,
O=C(Cc1csc(N2CCOCC2)n1)N/N=C/c1ccc(O)c(O)c1O,12*,TbREL1 conf=35*
CC(C)(C)c1ccc(-c2nnc(SCC(=O)c3ccc4ccccc4c3)n2-c2ccc(Cl)cc2)cc1,-6,
C=C1[C@@H](C)CN[C@@H]1CCO,5,
Cc1ccn2cc(CNS(=O)(=O)c3ccc4ccccc4c3)nc2c1,-3,
C=C1CCC2C(C)(C)CCC[C@]2(C)[C@H]1CC1=C(O)C(=O)C(CO)=CC1=O (some centres undefined),-2,
O=C(Nc1ccc(F)cc1)OCc1cn(Cc2ccc(Cl)cc2)nn1,-2,
Cc1ccc(CN2CCCCC(NC(=O)c3ccc4ccccc4c3)C2=O)cc1 (centres undefined),0,
COC(=O)[C@]12C[C@H](CC(=O)NCCc3ccccc3OC)C(=O)N(Cc3cccc4ccccc34)C1=C[C@H](C(C)(C)C)O[C@@H]2C,-5,
COc1ccccc1NS(=O)(=O)c1cccc(C(=O)NNC(=O)c2ccc(NC(C)=O)cc2)c1,16*,TbREL1 conf=1
N#CCSc1nccc(/C=C/c2ccccc2)n1,12*,TbREL1 conf=2
Cc1n[nH]c(C)c1S(=O)(=O)NCCc1ccccc1,8,
COc1ccccc1N1CCN(N=Cc2ccccc2Br)CC1,-4,
COC(=O)C1=C(C)N(Cc2ccc(C(F)(F)F)cc2)C(=NCC2CC2)NC1c1ccccc1C(F)(F)F (centres undefined),14*,TbREL1 conf=16*
N=c1c2c(ccn1Cc1ccccc1)Oc1ccc3ccccc3c1C2c1ccccc1 (centres undefined),5,
Cc1ccc(OCC(O)Cn2c(=N)n(CCN3CCCCC3)c3ccccc32)cc1 (centres undefined),9,
COC(=O)C1=C(C)N(Cc2ccccc2C(F)(F)F)C(=NCc2ccc(OC)cc2)NC1c1cccc(F)c1 (centres undefined),14*,TbREL1 conf=19*
SMILES,TbREL1 primary,others
COC(=O)[C@]12CCCCC=C1N(Cc1ccc(OC)cc1)C(=O)[C@@H]2CC(=O)N1CCSCC1,3,
O=c1c2c(-c3ccco3)csc2nc(SCc2cn3cccnc3n2)n1-c1ccccc1,23*,TbREL1 conf=0
COc1ccc(-n2c(Cc3cccs3)nnc2SCC(=O)Nc2ccc(OCc3ccccc3)cc2)cc1,0,
COc1ccc(-c2nc(CN3CCN(c4cc(C)nc(C)c4)CC3)c(C)o2)c2ccccc12,15*,TbREL1 conf=10
O=C(OCc1cn(Cc2cccc(Cl)c2)nn1)N1CCCC1,-1,
O=C(O)C1CC=CCC1C(=O)Nc1cc(Cl)ccc1Cl (centres undefined),1,
CN(c1ccccc1)S(=O)(=O)c1cccc(C(=O)NC2CC(C)(C)NC(C)(C)C2)c1,1,
C(=C\c1ccccc1)/CSc1nc2ncccc2[nH]1,0,
CCc1ccc(N2CC(C(=O)OCC(=O)Nc3ccc([N+](=O)[O-])cc3)CC2=O)cc1 (centres undefined),1,
CCOC(=O)C1CCN(C(=O)C(C)(C)NC(=O)Nc2ccc(Cl)cc2Cl)CC1,3,
CC(C)CCOC(=O)C1C2C=CC3(CN(Cc4cccs4)C(=O)C13)O2 (centres undefined),-6,
Oc1ccc(Cc2ccccc2)c2cccnc12,-3,
COC(=O)C1=C(C)N(Cc2ccc(C(F)(F)F)cc2)C(=NCc2ccccc2C(F)(F)F)NC1c1ccc(F)cc1 (centres undefined),14*,TbREL1 conf=14*
COc1ccc(C2NC(=O)c3ccccc3N2)cc1COc1ccc(NC(C)=O)cc1 (centres undefined),0,
O=C(N/N=C/c1sc(N2CCOCC2)nc1-c1ccccc1)c1ccccc1O,3,
CCOc1ccccc1NC(=O)NNC(=O)CCn1nc(C)c([N+](=O)[O-])c1C,7,
COc1ccc(Cn2c(C)nc3c(c(=O)c4ccccc4n3C)c2=O)cc1,3,
Cc1cccc(C(=O)Nc2nc3ncccn3c2-c2ccc(F)cc2)c1,0,
COc1c(O)cc2oc(-c3ccc(O)cc3)cc(=O)c2c1O,-2,
NC(=O)C1CCN(c2ncc(Br)s2)CC1,1,
Nn1c(SCC(=O)Nc2c(Cl)cccc2Cl)nncc1=O,-1,
COc1cccc(NC(=O)CSc2cccc[n+]2[O-])c1,2,
NC(=O)c1ccc2nc(NC(=O)c3ccc(N)cc3)sc2c1,4,
Cc1ccc(CNC(=O)CCS(=O)(=O)c2cc3c(cc2Br)CCN3C(=O)C2CC2)o1,5,
C[C@@H]1CCN(C2CC2)S(=O)(=O)c2ccc(N3CCC[C@@H]3C)cc2O1,-1,
SMILES,TbREL1 primary,others
Cc1cc(NC(=O)C23CC4CC(CC(C4)C2)C3)n[nH]1,12*,TbREL1 conf=5
COC(=O)C1=C(C)N(Cc2ccc(Cl)cc2)C(=S)NC1c1cccc(Br)c1 (centres undefined),-3,
O=C(NC1CCCc2c1cnn2-c1ccc(F)cc1F)c1ccccc1 (centres undefined),2,
COc1ccc(-c2noc(C3CCCN(C(=O)Nc4ccc5c(c4)OCO5)C3)n2)cc1 (centres undefined),4,
O=C(O)CN1C(=O)SC(Nc2ccc(Cl)cc2)C1=O (centres undefined),11*,TbREL1 conf=6
CC(C)(C)c1ccc(C(=O)Nc2cc(Cl)c(F)cc2C(=O)O)cc1,13*,TbREL1 conf=2
O=C(NCCCc1ccccc1)[C@H](Cc1c[nH]c2ccccc12)NC1(C(=O)NCCc2c[nH]c3ccccc23)CCOCC1,-5,
CC1(C(=O)NS(=O)(=O)c2cccc(F)c2)CCN1C(=O)CCc1ccccc1 (centres undefined),1,
COc1cc(O)c2c(=O)c3c(O[C@H]4O[C@@H](CO)[C@H](O)[C@@H](O)[C@@H]4O)ccc(O)c3oc2c1,-3,
S=C(Nc1ccccc1I)OC1CCC12CCC(c1ccccc1)CC2 (centres undefined),5,
CCCCCCOC(=O)CCn1[nH]c(=O)c2ccccc2c1=O,2,
Clc1cccc(CNC2CCC23CCCCC3)c1 (centres undefined),-6,
COC(=O)[C@]12C[C@H](CC(=O)N3CCN(C(=O)c4ccco4)CC3)C(=O)N(Cc3ccco3)C1=C[C@H](C1CCCC1)O[C@@H]2C,-4,
COC(=O)c1ccc(S(=O)(=O)N2CCC(NC(=O)CCc3ccccc3)CC2)cc1,1,
COc1ccc(-c2cc(NC(=O)Cc3c(C)[nH]c4ccccc34)ccc2Nc2cccnc2)cc1F,-3,
O=C(NCc1ccccc1OC(F)(F)F)C1CCC(=O)N(C2CC2)C1 (centres undefined),-2,
CCn1c(=O)n2n(c1=O)[C@]1(C=C(C)C2)CN(Cc2ccc(OC)cc2OC)C(NC(=O)c2ccccc2)=N1,-5,
CCC(=O)Nc1cc(C)c(NC(=O)C23CC4CC(CC(C4)C2)C3)cn1,-3,
CN1CCC(N[C@@H](Cc2ccccc2)C(=O)NCCCc2ccccc2)(C(=O)NCCc2c[nH]c3ccccc23)CC1,-2,
